Source: PubChem (Johns Hopkins Ion Channel Center)
The list is not random: actives were taken first. Their share in the collection is about 1.6%.
KCNQ2 block – inhibitors of rat KCNQ2 potassium channel; 1.1% of 310,000 active; B-score at 10 µM; AID 2156; CHO-K1 KCNQ2, FluxOR thallium flux, 20 min; stronger effect = lower value; O88943;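 active = fluorescence ratio B-score at most minus 3 library SDs, with starting brightness B-score within 2 library SDs, cut at about -5.5 in these data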
Target sequence (O88943 whole entry, looked up): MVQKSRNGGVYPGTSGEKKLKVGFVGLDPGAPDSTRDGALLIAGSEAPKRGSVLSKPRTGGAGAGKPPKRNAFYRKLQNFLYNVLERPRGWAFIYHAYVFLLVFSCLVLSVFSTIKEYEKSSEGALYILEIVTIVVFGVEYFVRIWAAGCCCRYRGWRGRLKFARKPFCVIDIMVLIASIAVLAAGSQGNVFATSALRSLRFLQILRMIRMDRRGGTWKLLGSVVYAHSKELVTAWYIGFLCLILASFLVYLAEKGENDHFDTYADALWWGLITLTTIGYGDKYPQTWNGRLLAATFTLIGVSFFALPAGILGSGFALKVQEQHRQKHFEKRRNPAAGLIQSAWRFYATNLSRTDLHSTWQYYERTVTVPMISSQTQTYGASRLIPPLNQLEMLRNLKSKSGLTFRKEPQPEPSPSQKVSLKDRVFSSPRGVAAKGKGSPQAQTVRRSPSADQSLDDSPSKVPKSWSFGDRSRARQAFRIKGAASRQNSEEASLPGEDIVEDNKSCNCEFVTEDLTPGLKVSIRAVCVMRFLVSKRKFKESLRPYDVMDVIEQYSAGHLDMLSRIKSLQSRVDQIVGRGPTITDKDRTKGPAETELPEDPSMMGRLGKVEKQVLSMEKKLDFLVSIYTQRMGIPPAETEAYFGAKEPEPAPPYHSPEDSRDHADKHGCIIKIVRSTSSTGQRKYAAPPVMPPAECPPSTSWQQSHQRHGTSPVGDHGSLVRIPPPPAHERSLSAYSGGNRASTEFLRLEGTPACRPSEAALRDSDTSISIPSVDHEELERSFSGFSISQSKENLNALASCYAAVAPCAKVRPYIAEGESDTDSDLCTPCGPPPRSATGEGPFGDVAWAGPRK
KCNQ2 enhance – potentiators of rat KCNQ2 potassium channel; O88943; CHO-K1 KCNQ2, FluxOR thallium flux fluorescence; stronger effect = higher value; B-score at 10 µM; 0.54% of 310,000 active;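 active = fluorescence ratio B-score at least 3 SD of library B-scores, with initial fluorescence B-score within 3 of them, cut at about 5.3 in these data; same plate scores as AID 2156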;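 note: B-score of peak minus minimum over baseline fluorescence ratio after K+ and Tl+ stimulus; positive B-score means potentiation of KCNQ2 with more thallium influx and brighter signal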
An asterisk follows results filed as active; i = inactive; x = not tested or not shown.

SMILES | KCNQ2 block | KCNQ2 enhance
COCCN(C(=O)COC(=O)Cc1cccc(OC)c1)c1c(N)n(CC(C)C)c(=O)[nH]c1=O | i | 2.43
O=C(NCCC1CCCCN1S(=O)(=O)c1ccc(F)cc1)C(=O)NCC1CCCO1 (stereo not drawn) | i | x
CCCCc1c(C(=O)O)cc(OC)cc1C(=O)O | i | 0.45
O=c1[nH]c(C2CCN(S(=O)(=O)/C=C/c3ccccc3)CC2)nc2c1nnn2Cc1ccccc1 | i | x
O=C(CCN1N=C(c2ccccc2)CCC1=O)NCCCN1CCOCC1 | i | 0.62
CCCCSCCCNC(=O)c1ccc(CS(=O)(=O)c2ccccc2OC)o1 | i | x
Cc1ccccc1NS(=O)(=O)c1ccc(C(=O)NCC(c2ccco2)N2CCCCC2)cc1 (stereo not drawn) | -6.67* | -6.67
COc1ccc(-c2cc(C(=O)NCC3CCCO3)c3cc(C)ccc3n2)cc1 (stereo not drawn) | -5.58* | -5.58
Cc1ccc(S(=O)(=O)N(CC(=O)N2CCC(C)CC2)c2cccc(C)c2)cc1 | -6.15* | -6.15
O=C(NNC(=S)NC(=O)c1sc2ccccc2c1Cl)c1ccc(Cl)cc1 | i | 13.3*
Fc1ccccc1C1CC(c2ccco2)=Nc2ccccc2S1 (stereo not drawn) | -7.27* | -7.27
COc1ccccc1OCC(=O)N/N=C1\CCCCc2ccccc21 | -7.07* | -7.07
CCC(C)NS(=O)(=O)c1cc2c3c(c1)CCC(=O)N3CCC2 (stereo not drawn) | i | x
COC(=O)C(Cc1ccccc1)NC(=O)CNC(=O)c1ccccc1OC (stereo not drawn) | i | 0.49
CCCCn1c(N)c(N(CCOC)C(=O)C(C)N2C(=O)c3ccccc3C2=O)c(=O)[nH]c1=O (stereo not drawn) | i | 0.11
COc1ccc(OC)c(C(=O)NC(CC(N)=O)c2ccc(N3CCN(c4ccc(F)cc4)CC3)c([N+](=O)[O-])c2)c1 (stereo not drawn) | i | 0.71
Cc1cccc(COc2ccccc2C(=O)OCC(=O)N(C)c2c(N)n(Cc3ccccc3)c(=O)[nH]c2=O)c1 | i | x
C=CCn1c(SCC(=O)Nc2ccccc2)nc2scc(-c3cccs3)c2c1=O | i | x
Cc1nc(NC(=S)NC(=O)c2cccs2)ccc1Br | i | 9.4*
COC1Cc2ccccc2N(C(N)=O)c2ccccc21 (stereo not drawn) | i | x
CC(NC(=O)Nc1ccccc1F)C(C)(C)C (stereo not drawn) | i | 0.87
C=CCN(CC=C)C(=S)NC(=O)c1ccc(C)c(Br)c1 | i | 23.9*
Cc1ccc(CN=C2NC(=O)C(CC(=O)NCCc3ccccc3)S2)cc1 (stereo not drawn) | i | x
COC(=O)c1c(C(=O)OC)c(-c2cccc(F)c2)n2c1CS(=O)C2 (stereo not drawn) | i | 0.66
COC(=O)c1cn(NC(=O)Cc2cccc(OC)c2)c(=O)c2ccccc12 | i | 7.21*
SMILES | KCNQ2 block | KCNQ2 enhance
Cc1cc2ccccn2c1C(=S)NC(=O)c1ccccc1 | i | 18.6*
CCCN1C(=O)c2ccccc2NC1c1ccc(Cl)c(Cl)c1 (stereo not drawn) | i | x
NC(=O)C(c1ccc(Cl)cc1Cl)c1ncc(C(F)(F)F)cc1Cl (stereo not drawn) | i | x
CCOc1ccc2nc(SC3CC(=O)N(c4ccc(C)cc4)C3=O)sc2c1 (stereo not drawn) | i | x
CC1CCCC(NC(=O)C2CCN(S(=O)(=O)c3cnc[nH]3)CC2)C1C (stereo not drawn) | i | x
O=C1NC2(CCCc3ccccc32)C(=O)N1Cc1nnc(-c2ccccc2Br)o1 (stereo not drawn) | i | x
COC(=O)c1ccc(CN(C(=O)N2CCN(C)CC2)S(=O)(=O)c2ccc(C)cc2)cc1 | i | 1.4
CC(NC(=O)Cc1ccc([N+](=O)[O-])cc1)c1ccc2c(c1)OCO2 (stereo not drawn) | i | x
COc1ccc(NC(=O)N(C2CCCCC2)C(C)c2ccco2)c(OC)c1 (stereo not drawn) | -8.15* | -8.15
Cc1ccccc1COc1ccc(-c2nnn(CC(=O)O)n2)cc1 | i | x
COc1cccc(NC(=O)[C@H](NC(=O)[C@@H]2Cc3ccccc3CN2)c2ccccc2)c1 | i | x
CCOC(=O)c1c(-c2ccccc2)oc2ccc(OC(C)C(=O)O)cc12 (stereo not drawn) | i | x
O=C(Nc1cccc(Cl)c1)Nc1ccccc1-n1ccnc1 | i | 0.01
Cc1ccc(Cn2c(CCNc3nc(-c4ccc(Cl)c([N+](=O)[O-])c4)cs3)nc3cc(C(=O)NCCCO)ccc32)cc1 | i | x
COc1ccc(C(O)(C(C)C)C(CN2CCOCC2)c2ccc(Cl)cc2)cc1 (stereo not drawn) | i | 2.58
CC(=O)c1ccccc1NC(=O)COC(=O)/C=C/c1ccc(OC(F)F)cc1 | i | 0.09
COc1ccc(NC(=O)CCS(=O)(=O)c2ccc3c(c2)CCN3C(C)=O)cc1 | i | 1.81
COc1cc(C)c(C(=O)Oc2cc(C)c(C(=O)O)c(O)c2C)c(O)c1C | i | 5.25
CN(CC(=O)Nc1ccccc1Cl)C(=O)Cn1nnc(-c2ccc(F)cc2)n1 | i | 0.07
COc1ccc(S(=O)(=O)N2CCOCC2)cc1NC(=O)c1ccccc1C | i | 0.81
COc1ccccc1CNn1c(-c2cccc(C)c2)nc2ccccc2c1=O | -7.58* | -7.58
Cc1nnc(Sc2cc(NCCO)c([N+](=O)[O-])c3nonc23)s1 | -7.52* | -7.52
COc1ccc(C(CC(=O)c2ccccc2)C2CCCCC2=O)cc1 (stereo not drawn) | -5.75* | -5.75
CCOC(=O)CC1(NC(=O)c2cc(COc3c(F)cccc3F)on2)CCCCC1 | -5.68* | -5.68
COc1ccc(NC(=O)C(c2ccccc2)N2CCN(c3ccccn3)CC2)cc1Cl (stereo not drawn) | -6.35* | -6.35
SMILES | KCNQ2 block | KCNQ2 enhance
Cc1ccc(S(=O)(=O)Nc2cccc3ncccc23)cc1 | i | x
COCCCNCCCCOc1ccc(OCc2ccccc2)cc1 | i | 0.41
O=C(c1ccc(COc2ccc3c(c2)CCC3)o1)N1CCN(c2ccccc2)CC1 | -7.99* | -7.99
Cc1ccc2nc(SCC(=O)NCc3ccc4c(c3)OCO4)nc(=O)n2c1 | i | x
CCOC(=O)C1=C(COC(=O)c2cc(OC)c(OC)cc2[N+](=O)[O-])NC(=O)NC1C (stereo not drawn) | i | 0.96
Cc1cc(C)c(C#N)c(N2CCN(c3ccccc3)CC2)n1 | i | x
Cn1nc(C(C)(C)C)cc1C(=O)NCc1ccc2c(c1)OCO2 | i | 0.76
CC1C(=O)C(C)C(c2ccc(Br)cc2)NC1c1ccc(Br)cc1 (stereo not drawn) | -6.28* | -6.28
CSc1nc(C=Nc2ccccc2Cl)c(O)n1Cc1cccc(Cl)c1 | i | x
CN(C(=O)COC(=O)c1ccc(F)c(S(=O)(=O)N2CCOCC2)c1)C1CCS(=O)(=O)C1 (stereo not drawn) | i | 0.12
Cc1ccc2cc(CN(Cc3cccs3)C(=O)c3ccco3)c3nnnn3c2c1C | -6.03* | -6.03
O=C(c1ccc(Cl)c(S(=O)(=O)N2CCCCC2)c1)N1CCN(Cc2ccccc2)CC1 | i | x
CCn1c(NC(=O)/C=C/c2ccc(F)cc2)nc2ccccc21 | i | x
Cc1ccc(S(=O)(=O)N2CCC(=O)N(C(COCc3cccc(C)c3)Cc3ccccc3)CC2)cc1 (stereo not drawn) | -6.45* | -6.45
N/C(=N\OC(=O)c1cc(-c2ccccc2)nc2ccccc12)c1ccc(Cl)cc1 | -6.23* | -6.23
Cc1ccc(C)c(-c2cc(C(=O)Nc3cccnc3)c3ccccc3n2)c1 | -6.33* | -6.33
O=C(Nc1ncc([N+](=O)[O-])s1)c1cccc([N+](=O)[O-])c1 | i | 1.85
CC1(C)Oc2ccc3ccc(=O)oc3c2/C(=C/NNC(N)=S)C1=O | i | x
